# Measured values reported in PubChem BioAssay (Tox21).
# Unmarked numbers belong to inactive results. Inconclusive results are not listed. Where a call stands in place of a potency, no number is given. The source made the active and inactive calls. Unless noted, calls follow the shape of the dose curve; as a rule, active = well fitted curve in the direction sought with a large enough effect in the repeat runs; inconclusive = weak or mixed curves; inactive = no such curve, though single readings can be large; an effect the other way counts as inactive or inconclusive.
# Assays:
# [1] = molecular target: Thyrotropin receptor (Homo sapiens) (UniProt P16473); assay: qHTS assay to identify small molecule antagonists of the thyroid stimulating hormone receptor (TSHR) signaling pathway (AID 1259385; calls by dose curve; also: nearly all actives have a fitted effect of over 20% in size)
# Thyrotropin receptor (Homo sapiens), sequence (P16473 whole entry, looked up): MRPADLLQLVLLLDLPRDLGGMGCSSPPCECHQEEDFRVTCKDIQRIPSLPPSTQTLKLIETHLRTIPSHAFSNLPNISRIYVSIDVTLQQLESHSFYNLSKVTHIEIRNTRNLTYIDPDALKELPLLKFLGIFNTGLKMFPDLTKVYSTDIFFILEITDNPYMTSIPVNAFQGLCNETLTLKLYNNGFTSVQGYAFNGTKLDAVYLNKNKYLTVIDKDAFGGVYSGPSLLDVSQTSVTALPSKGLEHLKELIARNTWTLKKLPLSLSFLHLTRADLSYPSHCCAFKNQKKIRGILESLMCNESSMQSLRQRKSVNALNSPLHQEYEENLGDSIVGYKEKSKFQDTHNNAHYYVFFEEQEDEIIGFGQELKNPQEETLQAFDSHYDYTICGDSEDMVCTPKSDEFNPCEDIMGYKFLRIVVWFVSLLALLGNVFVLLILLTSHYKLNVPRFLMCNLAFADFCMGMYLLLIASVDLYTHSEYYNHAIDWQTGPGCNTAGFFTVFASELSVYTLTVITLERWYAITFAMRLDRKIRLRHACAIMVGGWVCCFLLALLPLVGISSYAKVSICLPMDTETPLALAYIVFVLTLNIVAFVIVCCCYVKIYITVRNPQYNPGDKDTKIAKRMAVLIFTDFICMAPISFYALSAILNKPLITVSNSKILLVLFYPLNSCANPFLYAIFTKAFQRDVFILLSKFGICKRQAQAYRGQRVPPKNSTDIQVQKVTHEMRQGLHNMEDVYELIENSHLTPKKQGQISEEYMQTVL
# Outline: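 Antagonist mode: compound-treated TSHR-expressing HEK293 cells were stimulated with 1.5 ng/mL TSH (final) in presence of Ro20-1724 for 30 min at RT. HTRF cAMP detection after 1 h; each compound tested at 15 concentrations, triplicate.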
# [2] = qHTS assay to identify small molecule agonists of the estrogen receptor alpha (ER-alpha) signaling pathway in the presence of an antagonist - cell viability counter screen (AID 1259386); also: series mostly up to about 92 µM; nearly all actives have a fitted effect of over 30% in size
# Outline: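 Compounds tested at 15 concentrations for 22 h at 37C alongside 10.0nM (final) ICI-182,780 antagonist, in VM7Luc4E2 cells grown in phenol red-free, charcoal-stripped medium. Viability read by CellTiter-Fluor fluorescence after 1 h reagent incubation.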
# [3] = qHTS assay to identify small molecule antagonists of the progesterone receptor (PR) signaling pathway - cell viability counter screen (AID 1346798); also: series mostly up to about 92 µM; nearly all actives have a fitted effect of over 50% in size
# Outline: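 ATP content as viability readout: CellTiter-Glo luminescence, 30 min room temperature, in PR-UAS-bla HEK293T cells after 16 hr compound/R5020 treatment at 37C and 5% CO2.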
# [4] = qHTS assay to identify small molecule agonists of the progesterone receptor (PR) signaling pathway - cell viability counter screen (AID 1346799; calls by dose curve; also: nearly all actives have a fitted effect of over 45% in size; also: potency is read from the fitted curve at half-maximal effect)
# Outline: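 Cytotoxicity in PR-bla HEK293T cells: 16 h compound, 37C; CellTiter-Glo added post-FRET read; luminescence after 30 min RT.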
# [5] = qHTS assay to identify small molecule antagonists of the TGF-beta/Smad signaling pathway - cell viability counter screen (AID 1346824); also: nearly all actives have a fitted effect of over 50% in size
# Outline: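 Cytotoxicity counter-screen run in the same wells as the beta-lactamase Smad reporter read: CellTiter-Glo luminescence after 30 min at room temperature. HEK 293T SBE-bla cells had 5 hr compound exposure at 37 C with TGF-beta1 (0.25 ng/mL stock).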
# [6] = qHTS assay to identify small molecule agonists of the TGF-beta/Smad signaling pathway - cell viability counter screen (AID 1346829); also: top concentration of the series differs between compounds; nearly all actives have a fitted effect of over 45% in size
# Outline: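 HEK 293T SBE-bla line, 5 hr compound exposure at 37 C, multiplexed CellTiter-Glo viability read by luminescence.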
# [7] = qHTS assay to identify small molecule agonists of the TGF-beta/Smad signaling pathway (AID 1346859; active = well fitted activation curve with a large enough effect in the signal ratio in the repeat runs, not every such curve was filed as active; the % refers to the signal ratio; also: series mostly up to about 77 µM)
# Outline: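 Stable Smad binding element-beta-lactamase HEK 293T cells; 5 hr compound exposure at 37 C under 5% CO2; 2 hr room-temperature substrate step; fluorescence excited at 405 nm, collected at 460 nm and 530 nm.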
# [8] = Caspase-3/7 induction in HepG2 cells by small molecules, qHTS assay (AID 1346978); also: nearly all actives have a fitted effect of over 15% in size
# Outline: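 Caspase-3/7 induction was measured by Caspase-Glo 3/7 luminescence (30 min, room temperature) after a 17 hr compound exposure of wild-type HepG2 cells seeded at 2,000 per well and pre-incubated 5 hr.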
# [9] = Caspase-3/7 induction in CHO-K1 cells by small molecules, qHTS cell viability counter screen (AID 1346979); also: nearly all actives have a fitted effect of over 35% in size
# Outline: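 To flag cytotoxic compounds, treated CHO-K1 wild-type cells were given CellTiter-Fluor at 16hr and read fluorescently after 1hr at 37C; the caspase-3/7 luminescence was measured in these same wells.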
# [10] = Caspase-3/7 induction in CHO-K1 cells by small molecules, qHTS assay (AID 1346980); also: nearly all actives have a fitted effect of over 15% in size
# Outline: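 Luminescent Caspase-Glo 3/7 read (30min, room temperature) quantified apoptosis induction. Cells were wild-type CHO-K1, treated with compound for 17hr at 37 C and 5% CO2.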
# [11] = molecular target: Nuclear receptor subfamily 1 group I member 2 (Homo sapiens) (UniProt O75469); assay: Human pregnane X receptor (PXR) small molecule agonists, qHTS assay (AID 1346982); also: nearly all actives have a fitted effect of over 35% in size
# Nuclear receptor subfamily 1 group I member 2 (Homo sapiens), sequence (O75469 whole entry, looked up): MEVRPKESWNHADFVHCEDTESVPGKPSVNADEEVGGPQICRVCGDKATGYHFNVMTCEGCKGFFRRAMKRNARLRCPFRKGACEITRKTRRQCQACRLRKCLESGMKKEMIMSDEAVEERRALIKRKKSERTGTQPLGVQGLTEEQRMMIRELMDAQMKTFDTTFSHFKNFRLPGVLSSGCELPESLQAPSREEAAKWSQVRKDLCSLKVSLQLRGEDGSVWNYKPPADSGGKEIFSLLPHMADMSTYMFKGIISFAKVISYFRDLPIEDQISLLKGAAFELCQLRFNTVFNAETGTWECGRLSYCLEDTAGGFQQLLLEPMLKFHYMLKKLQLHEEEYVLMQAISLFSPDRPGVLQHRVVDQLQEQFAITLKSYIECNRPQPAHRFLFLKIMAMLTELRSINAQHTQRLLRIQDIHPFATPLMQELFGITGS
# Outline: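 Agonist mode: luminescence from ONE-Glo after 24 h compound exposure at 37C in HepG2 cells carrying hPXR-responsive CYP3A4 luciferase, plated in charcoal-stripped serum medium 5 h beforehand.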
# [12] = molecular target: Progesterone receptor (Homo sapiens) (UniProt P06401); assay: qHTS assay to identify small molecule agonists of the progesterone receptor (PR) signaling pathway (AID 1346784; calls by dose curve; also: nearly all actives have a fitted effect of over 30% in size)
# Progesterone receptor (Homo sapiens), sequence (P06401 whole entry, looked up): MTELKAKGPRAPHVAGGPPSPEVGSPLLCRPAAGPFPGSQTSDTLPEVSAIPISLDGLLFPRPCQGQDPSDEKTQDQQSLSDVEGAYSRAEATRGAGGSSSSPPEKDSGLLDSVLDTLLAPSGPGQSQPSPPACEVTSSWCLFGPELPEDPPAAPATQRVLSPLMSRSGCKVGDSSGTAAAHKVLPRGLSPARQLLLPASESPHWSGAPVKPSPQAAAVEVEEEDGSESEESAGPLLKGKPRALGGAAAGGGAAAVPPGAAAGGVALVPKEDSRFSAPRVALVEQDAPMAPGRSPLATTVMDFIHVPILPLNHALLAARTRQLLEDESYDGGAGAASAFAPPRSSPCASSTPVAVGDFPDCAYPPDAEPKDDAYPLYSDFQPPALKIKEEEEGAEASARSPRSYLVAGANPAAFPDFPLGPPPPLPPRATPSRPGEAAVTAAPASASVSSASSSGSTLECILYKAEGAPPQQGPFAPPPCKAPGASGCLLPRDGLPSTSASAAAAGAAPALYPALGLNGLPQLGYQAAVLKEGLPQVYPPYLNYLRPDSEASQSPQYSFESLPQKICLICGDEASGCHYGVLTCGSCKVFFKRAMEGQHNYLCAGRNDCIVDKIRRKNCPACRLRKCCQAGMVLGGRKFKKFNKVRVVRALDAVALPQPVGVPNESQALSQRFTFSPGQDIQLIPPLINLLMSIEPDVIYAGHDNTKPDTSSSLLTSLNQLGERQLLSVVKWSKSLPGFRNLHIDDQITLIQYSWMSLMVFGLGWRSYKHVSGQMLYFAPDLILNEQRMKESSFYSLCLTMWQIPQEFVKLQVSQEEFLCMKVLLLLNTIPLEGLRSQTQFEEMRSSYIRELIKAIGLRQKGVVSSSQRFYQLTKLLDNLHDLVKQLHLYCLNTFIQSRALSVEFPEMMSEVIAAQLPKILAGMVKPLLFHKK
# Outline: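 Using charcoal-stripped serum (2%) to limit endogenous steroids, PR-UAS-bla HEK 293T cells received compounds for 16 hr at 37C after 6 hr plating; beta-lactamase FRET fluorescence was recorded following 2 hr substrate loading at room temperature.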
# [13] = molecular target: Progesterone receptor (Homo sapiens) (UniProt P06401); assay: qHTS assay to identify small molecule antagonists of the progesterone receptor (PR) signaling pathway (AID 1346795; active = well fitted inhibition curve with a large enough effect in the signal ratio in the repeat runs, not every such curve was filed as active; the % refers to the signal ratio)
# Outline: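 Inhibition of R5020-induced (1 nM final) beta-lactamase reporter signal in PR-UAS-bla HEK293T cells was scored by FRET fluorescence after overnight (16 hr) compound treatment.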
# [14] = molecular target: Thyrotropin-releasing hormone receptor (Homo sapiens) (UniProt P34981); assay: qHTS assay to identify small molecule antagonists of the thyrotropin-releasing hormone receptor (TRHR) signaling pathway (AID 1346877; active = well fitted inhibition curve with a large enough effect in the repeat runs, not every such curve was filed as active; also: series mostly up to about 51 µM)
# Thyrotropin-releasing hormone receptor (Homo sapiens), sequence (P34981 whole entry, looked up): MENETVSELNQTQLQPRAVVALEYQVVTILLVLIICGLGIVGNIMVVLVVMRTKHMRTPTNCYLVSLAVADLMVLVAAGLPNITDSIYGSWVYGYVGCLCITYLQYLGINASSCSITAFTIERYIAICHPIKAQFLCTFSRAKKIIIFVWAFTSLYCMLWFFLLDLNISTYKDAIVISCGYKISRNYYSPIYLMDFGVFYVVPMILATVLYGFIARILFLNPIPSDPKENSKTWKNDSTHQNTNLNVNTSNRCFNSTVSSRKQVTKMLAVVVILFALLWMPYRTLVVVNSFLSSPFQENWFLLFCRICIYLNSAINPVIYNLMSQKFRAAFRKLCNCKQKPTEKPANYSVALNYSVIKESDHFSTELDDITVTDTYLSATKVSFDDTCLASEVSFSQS
# Outline: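 Antagonist mode: after a 5 min room-temperature compound exposure, cells were stimulated with 1 nM (final) TRH. Dye-loaded TRHR-HEK293 cells were used, and calcium-dependent fluorescence was followed for 3 min, with 15-point titrations run in triplicate.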
# [15] = molecular target: Thyrotropin-releasing hormone receptor (Homo sapiens) (UniProt P34981); assay: qHTS assay to identify small molecule agonists of the thyrotropin-releasing hormone receptor (TRHR) signaling pathway (AID 1346891; calls by dose curve;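 also: HEK293 cells expressing TRHR with calcium dye readout; series mostly up to about 58 µM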)
# Outline: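 In 1536-format, 1500 TRHR-Hek293 cells per well grew 18 h, took up calcium dye for 2 h at 37 °C, received compound, and were read kinetically; 15-point titrations, triplicates.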
# [16] = Human pregnane X receptor (PXR) small molecule agonists, qHTS cell viability counter screen (AID 1346977); also: nearly all actives have a fitted effect of over 50% in size
# Outline: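 Readout is CellTiter-Fluor fluorescence from PXR-Luc HepG2 cells. Plated cells rested 5hr, then were treated with compounds for 24hr at 37C and 5% CO2, with reagent present during the last hour.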
# [17] = Caspase-3/7 induction in HepG2 cells by small molecules, qHTS cell viability counter screen (AID 1346981); also: series mostly up to about 92 µM; nearly all actives have a fitted effect of over 30% in size
# Outline: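 CellTiter-Fluor fluorescence measured viability in the same wells used for Caspase-Glo 3/7. HepG2 (wild type) at 2,000 cells/well were pre-incubated 5 hr, dosed, and given reagent at 16 hr, with 1 hr further at 37C.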
# [18] = molecular target: Nuclear receptor subfamily 1 group I member 2 (Rattus norvegicus) (UniProt Q9R1A7); assay: Rat pregnane X receptor (rPXR) activation by small molecules, qHTS assay (AID 1346983); conditions: rPXR luciferase reporter cells, One-Glo luminescence, 24 h; max activation: stronger effect = higher value; also: nearly all actives have a fitted effect of over 20% in size
# Nuclear receptor subfamily 1 group I member 2 (Rattus norvegicus), sequence (Q9R1A7 whole entry, looked up): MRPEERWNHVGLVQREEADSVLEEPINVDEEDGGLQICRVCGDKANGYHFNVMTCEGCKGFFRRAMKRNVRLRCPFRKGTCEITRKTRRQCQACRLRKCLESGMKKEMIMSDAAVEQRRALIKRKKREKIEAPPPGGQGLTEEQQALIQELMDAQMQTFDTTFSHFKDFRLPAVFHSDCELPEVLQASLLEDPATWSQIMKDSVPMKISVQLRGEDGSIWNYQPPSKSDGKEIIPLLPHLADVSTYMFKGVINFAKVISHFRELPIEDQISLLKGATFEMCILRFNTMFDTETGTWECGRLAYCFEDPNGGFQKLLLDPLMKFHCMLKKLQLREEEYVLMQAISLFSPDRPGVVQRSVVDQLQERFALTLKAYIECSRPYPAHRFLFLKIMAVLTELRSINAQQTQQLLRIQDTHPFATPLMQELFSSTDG
# Outline: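 Luminescent readout (One-Glo luciferase, 30 min room temperature) followed 24 hr compound treatment at 37 C of rPXR cells plated 2,000 per well and preincubated 5hr; qHTS format with compounds delivered in DMSO.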
# [19] = molecular target: Nuclear receptor subfamily 1 group I member 2 (Homo sapiens) (UniProt O75469); assay: CYP3A4 induction through human pregnane X receptor (PXR) by small molecules, qHTS assay (AID 1346984); also: nearly all actives have a fitted effect of over 40% in size
# Outline: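 Read-out is luminescence after One-Glo addition, following a 3 hr, 37C incubation with Luciferin-IPA CYP3A4 substrate (3uM final). Before that, compounds were on DPX-2 cells (HepG2 co-transfected with PXR element plus CYP3A4-promoter luciferase) for 24 hr at 37C.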
# [20] = molecular target: Nuclear receptor subfamily 1 group I member 2 (Homo sapiens) (UniProt O75469); assay: Human pregnane X receptor (PXR) activation by small molecules, qHTS assay (AID 1346985); also: nearly all actives have a fitted effect of over 40% in size
# Outline: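 DPX-2 cells (HepG2 co-transfected with a PXR response element and a CYP3A4-promoter luciferase construct) were seeded at 2,000 per well, rested 5 hr at 37C, then exposed to DMSO-dissolved compounds for 24 hr. Activation was read as luciferase luminescence.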
smiles,measurement,setting,value
CC(C)(C)CC(C)(C)N,Potency,[1],inactive
same,outcome,[2],inactive
same,Potency,[3],inactive
same,Potency,[4],inactive
same,outcome,[5],inactive
same,outcome,[6],inactive
same,outcome,[7],inactive
same,outcome,[8],inactive
same,Potency,[9],inactive
same,outcome,[10],inactive
same,Potency,[11],inactive
NC1CCN(c2cccc(Cl)n2)CC1,outcome,[2],inactive
same,Potency,[12],inactive
same,Potency,[13],inactive
same,Potency,[3],inactive
same,Potency,[4],inactive
same,outcome,[5],inactive
same,outcome,[6],inactive
same,outcome,[7],inactive
same,outcome,[14],inactive
same,outcome,[15],inactive
same,Potency,[16],inactive
same,outcome,[8],inactive
same,Potency,[9],inactive
same,outcome,[10],inactive
same,Potency,[11],inactive
CCCCCCOC(=O)CC(CC(=O)OCCCCCC)(OC(=O)CCC)C(=O)OCCCCCC,Potency,[1],inactive
same,outcome,[2],inactive
same,Potency,[13],inactive
same,Potency,[3],inactive
same,outcome,[5],inactive
same,outcome,[6],inactive
same,outcome,[7],inactive
same,Potency,[16],inactive
same,outcome,[8],inactive
same,Potency,[9],inactive
same,outcome,[10],inactive
same,outcome,[17],inactive
same,Potency,[11],inactive
CNC(=O)c1c(I)c(NC(=O)CCCCC(=O)Nc2c(I)c(C(=O)O)c(I)c(C(=O)NC)c2I)c(I)c(C(=O)O)c1I,outcome,[2],inactive
same,Potency,[12],inactive
same,Potency,[13],inactive
same,Potency,[3],inactive
same,Potency,[4],inactive
same,outcome,[5],inactive
same,outcome,[6],inactive
same,outcome,[7],inactive
same,outcome,[14],inactive
same,outcome,[15],inactive
same,Potency,[16],inactive
same,outcome,[8],inactive
same,outcome,[10],inactive
same,outcome,[17],inactive
same,Potency,[11],inactive
C=C[Si](OC)(OC)OC,outcome,[2],inactive
same,Potency,[12],inactive
same,Potency,[13],inactive
same,Potency,[3],inactive
same,Potency,[4],inactive
same,outcome,[5],inactive
same,outcome,[6],inactive
same,outcome,[7],inactive
same,outcome,[14],inactive
same,outcome,[15],inactive
same,Potency,[16],inactive
same,outcome,[8],inactive
same,Potency,[9],inactive
same,outcome,[10],inactive
same,outcome,[17],inactive
same,Potency,[11],inactive
C1CCCCCCCCCCC1,"activity change, negative = inhibition",[1],-0.259% [at 19 µM]
same,activation,[12],-0.689% [at 19 µM]
same,"activity change, negative = inhibition",[13],0.992% [at 18.9 µM]
same,"activity change, negative = cytotoxicity",[3],8.3% [at 18.9 µM]
same,"activity change, negative = cytotoxicity",[4],1.68% [at 19 µM]
same,"viability change, negative = cytotoxic",[5],13% [at 15.8 µM]
same,"activity change, negative = cytotoxicity",[6],5.27% [at 15.8 µM]
same,activation,[7],1.5% [at 15.8 µM]
same,"activity, negative = inhibition",[14],-13.6% [at 10.5 µM]
same,activation,[15],1.06% [at 11.8 µM]
same,"activity change, negative = cytotoxicity",[16],4.48% [at 19 µM]
same,caspase activation,[8],0.953% [at 19 µM]
same,"activity change, negative = cytotoxicity",[9],2.86% [at 19 µM]
same,caspase-3/7 activation,[10],0.0072% [at 19 µM]
same,activation,[11],7.58% [at 19 µM]
CC/C=C\CCCCO,outcome,[2],inactive
same,Potency,[12],inactive
same,Potency,[13],inactive
same,Potency,[3],inactive
same,Potency,[4],inactive
same,outcome,[5],inactive
same,outcome,[6],inactive
same,outcome,[7],inactive
same,outcome,[14],inactive
same,outcome,[15],inactive
same,outcome,[8],inactive
same,Potency,[9],inactive
same,outcome,[10],inactive
same,Potency,[11],inactive
O=C(O)C(O)[C@H](O)[C@@H](O)[C@H](O)[C@H](O)CO (some centres not stated),Potency,[1],inactive
same,outcome,[2],inactive
same,Potency,[13],inactive
same,Potency,[4],49.1 µM (active)
same,outcome,[5],inactive
same,outcome,[6],inactive
same,outcome,[7],inactive
same,Potency,[16],inactive
same,outcome,[8],inactive
same,Potency,[9],inactive
same,outcome,[10],inactive
same,Potency,[11],inactive
CCCCCCCCCCCCCCCCCCOCC(O)CO (configuration not stated),Potency,[1],inactive
same,Potency,[12],inactive
same,Potency,[13],inactive
same,Potency,[3],inactive
same,Potency,[4],inactive
same,outcome,[5],inactive
same,outcome,[6],inactive
same,outcome,[7],inactive
same,Potency,[16],inactive
same,outcome,[8],inactive
same,outcome,[10],inactive
same,outcome,[17],inactive
same,Potency,[11],inactive
same,max activation,[18],3.52%
same,Potency,[19],inactive
same,Potency,[20],inactive
